Experimental data taken from PubChem BioAssay AID2289 (National Center for Advancing Translational Sciences (NCATS), 2010).
About 3,300 (0.97%) of roughly 340,000 compounds were called active. Roughly 9% stayed inconclusive and do not appear here. The call rests on the fitted dose curve; in most records, active means well fitted inhibition curve with a large enough effect; inconclusive means small, poorly fitted or top-dose-only effect, or effect the other way; inactive means flat fitted curve, though single readings scatter. This is one part of the list.

Assay: qHTS Assay for Modulators of miRNAs and/or Inhibitors of miR-21; further: nearly all actives have a fitted effect of over 55% in size
Details: HeLa miR-21-FLuc reporter, luciferase luminescence, 48 h; actives lower the signal
How it was run: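 Compounds were titrated across several concentrations (up to approximately 40 uM) and incubated 48 hours with HeLa miR-21-FLuc reporter cells (miR-21 target sequence downstream of FLuc, endogenous miR-21). Readout was firefly luciferase luminescence after lytic detection reagent.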
Potency means the concentration at half of the fitted maximal effect.

Potency, active:
COC(=O)c1c(-c2cccnc2)csc1NC(=O)c1cc(C)on1 2.07 µM
O=C(CC12CCC(CC1)C2)NCc1ccc2c(c1)OCO2 16.5 µM
Cc1cc(C)nc(S/C=C/C(=O)c2ccccc2F)n1 11.7 µM
O=c1oc2cc(O)ccc2cc1-c1ccccc1 13.1 µM
CN1CCN(C(=S)c2ccc(-c3cccc(Cl)c3Cl)o2)CC1 5.21 µM
N/C(=N\OC(=O)c1ccco1)c1cccc(Br)c1 3.69 µM
Cc1cccc(C)c1NC(=O)/C(C#N)=C/c1ccc(-c2ccc(C(=O)O)cc2)o1 2.07 µM
N#CC1CC(c2ccccc2)=NN1c1ccccc1[N+](=O)[O-] (stereo unspecified) 5.85 µM
CN(C)/C=C/C(=O)c1cnc(-c2ccccc2Cl)s1 18.5 µM
Cc1ccc(C)c(NC(=O)c2cc(-c3cc(C)ccc3O)n[nH]2)c1 5.21 µM
Cc1ccc(OCC(=O)Nc2ccccc2[N+](=O)[O-])c(Br)c1 1.31 µM
Cc1ccc(NC(=O)CNCc2cccs2)c(Br)c1 14.7 µM
Cc1ccsc1C(=O)NNC(=O)C1C2C=CC(C2)C1C(=O)O (stereo unspecified) 0.826 µM
CC(C)=CCN1CCN(Cc2cnc(N3CCOCC3)s2)CC1CCO (stereo unspecified) 1.65 µM
Cc1cc(OCc2cc(C(=O)N3CCCCCC3)no2)cc(C)c1Cl 5.85 µM
COc1cc(OC)c2c(=O)cc(-c3ccccc3)oc2c1 6.56 µM
CCC(=O)c1ccc(OCc2ccccc2)c(OC)c1 6.56 µM
COc1ccccc1OCCNC(=O)c1ccc2c(c1)CCC2 5.85 µM
CCCNC(=O)c1cccc(COc2ccccc2OC)c1 2.07 µM
COc1ccccc1OCCNC(=O)c1ccc(Br)cc1 16.5 µM
Cc1ccc(OCCNC(=O)c2ccc(C)cc2)cc1 14.7 µM
Clc1cccc(Cl)c1Cn1ccc(C2CC2)n1 10.4 µM
O=C(NCc1ccccc1)c1c[nH]c2cc3c(cc2c1=O)OCCO3 2.33 µM
Cc1ccc(N/C=C/c2onc(C)c2[N+](=O)[O-])cc1 0.185 µM
Cc1cc(O)ccc1N/C=C/c1onc(C)c1[N+](=O)[O-] 1.04 µM
Oc1ccccc1N1CCN(c2ccc3ccccc3n2)CC1 0.826 µM
O=C(c1ccc2ccccc2n1)N1CCN(c2ccccc2Cl)CC1 16.5 µM
CN(C)c1cnn(-c2ccccc2)c(=O)c1Cl 14.7 µM
CC(=O)Nc1ccc(OCC(O)Cn2ccnc2)cc1 (stereo unspecified) 16.5 µM
COc1ccc(-c2cnc3ccccc3n2)cc1NC(=O)CNC(=O)c1ccccc1 6.56 µM
CCOC(=O)c1ccc2c(c1)NCc1cccc(OC)c1O2 3.29 µM
CCN(CC)c1ccc(/C=N/N2CCOCC2)c(O)c1 2.93 µM
Cc1ccc(NC(=O)Nc2cccc(C)n2)cc1 2.07 µM
COc1cccc(NC(=S)Nc2cc(C)cc(C)n2)c1 4.65 µM
CSc1ccc(NC(=O)Nc2cc(C)ccn2)cc1 0.104 µM
Cc1cccc(NC(=O)Nc2cc(C)cc(C)n2)c1 0.736 µM
Cc1cc(C)nc(NC(=O)/C=C/c2ccccc2Cl)c1 2.07 µM
CC(NC(=O)c1ccccc1NC(=O)c1ccco1)C(=O)O (stereo unspecified) 6.56 µM
COc1ccc(-c2cn3cccc(C)c3n2)cc1F 0.927 µM
Nc1nc(-c2ccc3ccccc3c2)cs1 1.65 µM
COc1ccc(-c2csc(N)n2)cc1F 9.27 µM
CN(C)/C=N/c1nc(-c2ccc3ccccc3c2)cs1 1.31 µM
CCOC(=O)c1ccc(OS(=O)(=O)c2ccccc2)c(OC)c1 1.31 µM
COc1ccccc1NC(=S)N/N=C/c1ccc(O)cc1 0.736 µM
COc1ccc(NC(=O)/C=C/c2ccccc2)cn1 1.65 µM
COc1ccc(/C=C/C(=O)Nc2ccccc2)cc1OC 4.14 µM
COc1ccc(/C=C/C(=O)O/N=C(\N)c2ccccc2)cc1OC 5.85 µM
CCN(CC)c1ccc(/C=N/NC(=O)Nc2ccccc2)cc1 4.14 µM
COc1cc(/C=N/NC(=O)Nc2ccccc2)ccc1OC(C)=O 8.26 µM
Cc1cccc(/C(N)=N/OC(=O)c2ccc(F)cc2)c1 4.65 µM
COc1ccc(C(=O)O/N=C(\N)c2cccc(C)c2)cc1OC 8.26 µM
CCCCCC(=O)N/N=C/c1ccc(N(C)C)cc1 13.1 µM
COc1ccc2c(c1)CC/C2=N\OC(=O)c1cccc(C)c1 4.14 µM
O=C(/C=C/c1ccccc1)Nc1cccnc1Cl 1.85 µM
CC(=O)Oc1ccc(/C=N/NC(=S)Nc2ccccc2)cc1 0.656 µM
COc1ccc(C(=O)O/N=C(\N)c2ccccc2)cc1OC 2.07 µM
Cc1ccccc1/C(N)=N/OC(=O)/C=C/c1ccccc1 5.21 µM
C=CCn1cccc(C(=O)Nc2ccc(N(C)C)cc2)c1=O 4.65 µM
Clc1cccc(-c2cc3nc4c(c(NCc5ccco5)n3n2)CCCC4)c1 2.93 µM
c1ccc(CSc2ccc(-c3cccnc3)nn2)cc1 6.56 µM
c1ccc(CSc2ccc(-c3cccs3)nn2)cc1 2.93 µM
Fc1cccc(CSc2ccc(-c3cccs3)nn2)c1 4.14 µM
Cc1cccc(CSc2ccc(-c3cccs3)nn2)c1 7.36 µM
CCOc1ccc(Nc2cc(C)c3ccccc3n2)cc1 18.5 µM
COc1ccc(Nc2nc(C)c3ccccc3n2)cc1 3.29 µM
COc1ccc(Nc2cc(C)c3ccccc3n2)cc1 5.85 µM
Cc1cc(Nc2ccccc2)nc2cc(O)ccc12 13.1 µM
Cc1ccc(CN=c2c([N+](=O)[O-])nn(-c3ccc4c(c3)OCCO4)n2O)cc1 1.31 µM
COc1ccc(-n2nc([N+](=O)[O-])c(=NCc3ccc4c(c3)OCO4)n2O)cc1 1.65 µM
O=[N+]([O-])c1nn(-c2ccc3c(c2)OCCO3)n(O)c1=NCc1ccc(F)cc1 1.17 µM
COc1ccc(-n2nc([N+](=O)[O-])c(=NCc3cccnc3)n2O)cc1 2.33 µM
